# Hits are enriched below; roughly 5.9% of the tested compounds scored in any of these assays.
# KB-3-1 tox: qHTS assay for MDR1-selective chemotherapeutics: Primary screen using the parental adenocarcinoma cell KB-3-1 | KB-3-1 viability, CellTiter-Glo ATP luminescence, 72 h | Potency, µM (series often up to 46.1 µM), usual class: cytotoxic | AID 1347075, 2019 | actives 1.4% (n = 400,000); also: % is scaled to controls: 0 for no effect and ±100 for the full control effect; nearly all actives have a fitted effect of over 60% in size
#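 Cytotoxicity in the drug-sensitive parental line KB-3-1 was scored as loss of CellTiter-Glo luminescence following 72 h incubation with compound. Values come from curve fitting of normalized concentration-response data.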
# ATXN2 expr inh: Primary qHTS for Inhibitors of ATXN expression | AID 1745845, 2022 | Potency, µM (highest dose often 57 µM), for inactives: at the top dose activity change, negative = inhibition, most hits filed as inhibitors | HEK-293 ATXN2-luciferase reporter, luminescence, 24 h | actives 0.72% (n = 360,000); also: % is scaled to controls: 0 for no effect and ±100 for the full control effect; nearly all actives have a fitted effect of over 55% in size
#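 ATXN2-luciferase reporter cells (luciferase flanked by upstream and downstream ATXN2 gene portions) were treated 24 h at 37 °C with compounds at up to 57 uM. SteadyGlo luminescence gave expression; GF-AFC fluorescence gave viability.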
# ATXN viability: Viability Counterscreen for Primary qHTS for Inhibitors of ATXN expression | S2 cells (HEK-293 line with an ATXN2-luciferase reporter) viability, CellTiter-Fluor protease fluorescence, 24 h | Potency, µM (titrated, usually from 56.7 µM), actives largely listed as cytotoxic | actives 0.49% (n = 400,000) | AID 651635, 2014; also: nearly all actives have a fitted effect of over 40% in size
# TGFb inhibitor: qHTS for Inhibitors of TGF-b | HepG2 CAGA-GFP TGF-b/SMAD3 reporter, GFP fluorescence, 18 h; TGF-beta stimulated, 500 pg/mL final | Potency, µM (doses to about 46.1 µM), inactives show at the top dose activity, negative = inhibition, actives largely listed as inhibitors | actives 1.2% (n = 410,000) | AID 588855, 2011; also: % is scaled to controls: 0 for no effect and ±100 for the full control effect; nearly all actives have a fitted effect of over 65% in size
#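 Using HEPG2 CAGA-GFP reporter cells at 1000 cells/well, we pinned test compounds, stimulated with recombinant TGF-beta (500 pg/mL final) and measured total well GFP after 18 h.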
# KB-V1 cytotox: qHTS assay for MDR1-selective chemotherapeutics: Primary screen using the drug-selected MDR subline cells KB-V1. KB-V1 MDR cells viability, CellTiter-Glo, 72 h. Potency, µM (highest dose often 46.1 µM), most hits filed as cytotoxic. actives 3.4% (n = 400,000). AID 1347076, 2019; also: % is scaled to controls: 0 for no effect and ±100 for the full control effect; nearly all actives have a fitted effect of over 60% in size
#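 Potencies derive from concentration-effect curves fitted to normalized luminescence (CellTiter-Glo) of KB-V1 cells treated for 72 h at 37 degrees C in phenol-red-free DMEM containing 10% FBS.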
# HepG2 tox-1: qHTS for Inhibitors of TGF-b: Cytotox Counterscreen | Potency, µM (top dose mostly 46.1 µM), for inactives: at the highest dose activity change, negative = cytotoxicity, usual class: cytotoxic | actives 0.76% (n = 410,000) | AID 588856, 2011 | HepG2 CAGA-GFP viability, ATP luminescence, 18 h
#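 CellTiter-Glo luminescence gave cytotoxicity after 18 hours at 37 degrees C. The cells were HepG2 CAGA-GFP in 1% FBS DMEM, stimulated with 500 pg/mL TGF-beta after compound addition. %Activity was normalised to no-cell wells (complete cell-killing) and DMSO (no toxicity), and curves were fitted and classified.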
# TGFb confirm: qHTS for Inhibitors of TGF-b: Confirmation of Cherry Picks. HepG2 CAGA-GFP TGF-b reporter, GFP fluorescence, 18 h; cells stimulated with TGF-beta, 500 pg/mL. shares compounds with TGFb inhibitor. AID 720534, 2013. actives 63% (n = 1,600). Potency, µM (top dose mostly 46.1 µM), for inactives: at the highest dose activity, negative = inhibition, most hits filed as inhibitors; also: % is scaled to controls: 0 for no effect and ±100 for the full control effect; nearly all actives have a fitted effect of over 65% in size
# HepG2 tox-2: qHTS for Inhibitors of TGF-b: Cytotox Counterscreen for Cherry Picks | shares compounds with TGFb inhibitor | HepG2 CAGA-GFP viability, ATP luminescence, 18 h; cells stimulated with TGF-beta, 500 pg/mL | Potency, µM (series often up to 46.1 µM), without a hit: top-dose activity, negative = cytotoxicity, most hits filed as inhibitors | actives 27% (n = 1,600) | AID 720535, 2013; also: % is scaled to controls: 0 for no effect and ±100 for the full control effect; nearly all actives have a fitted effect of over 70% in size
# TGFb CCL64 inh: qHTS for Inhibitors of TGF-b: CCL64 Cells Orthogonal Assay for Cherry Picks; actives 41% (n = 1,600); AID 720536, 2013; shares compounds with TGFb inhibitor; CCL64 CAGA-GFP reporter, TGF-b stimulated, GFP fluorescence, 18 h; Potency, µM (series often up to 46.1 µM), for inactives: at the highest dose activity, negative = inhibition, most hits filed as inhibitors; also: nearly all actives have a fitted effect of over 65% in size
# COP TGFb inh: qHTS for Inhibitors of TGF-b: Hit Validation in HepG2 Cells using COP promoter; shares compounds with TGFb inhibitor; HepG2 COP-GFP TGF-b reporter, GFP fluorescence, 18 h; cells stimulated by added recombinant TGF-beta; Potency, µM (top dose mostly 46.1 µM), inactives show top-dose activity, negative = inhibition, usual class: inhibitors; actives 3% (n = 1,600); AID 720537, 2013; also: nearly all actives have a fitted effect of over 70% in size
# * marks the source's active call; other numbers are inactive results; i = inactive; ? = inconclusive; . = no result shown; [ ] = another dose, or the depositor's remark. Calls follow the shape of the dose curve; as a rule, active = well fitted curve in the direction sought with a large enough effect; inconclusive = small, poorly fitted or top-dose-only effect, or another doubt; inactive = no such curve, though single readings can be large; an effect the other way counts as inactive or inconclusive. Potency is read from the fitted curve at half-maximal effect.
SMILES,KB-3-1 tox,ATXN2 expr inh,ATXN viability,TGFb inhibitor,KB-V1 cytotox,HepG2 tox-1,TGFb confirm,HepG2 tox-2,TGFb CCL64 inh,COP TGFb inh
COc1cc(/C=N/N=C(/N)c2nonc2N)cc(Br)c1OCc1cccc(C)c1,i,-23.4%,i,?,i,-75.8%,.,.,.,.
CC(C)CC(COCc1cccc(Cl)c1)N1CCN(C(=O)c2ccc(C(F)(F)F)cc2)CCC1=O (stereo not drawn),i,-3.6%,.,10µM*,i,-27.3%,18.4µM*,-11.0%,?,-0.9%
COc1ccc(/C=C2\COc3ccccc3C2=O)cc1OC,?,3.8%,i,15.8µM*,i,1.2%,?,?,18.4µM*,6.3%
CNC(=S)N/N=C/c1c(C)nn(-c2ccccc2)c1Cl,i,67.8%,i,12.4%,?,-2.0%,.,.,.,.
Cc1cccc(C)c1OCC(=O)Nc1oc(-c2ccccc2)c(-c2ccccc2)c1C#N,?,-1.1%,i,12.6µM*,16.4µM*,-5.3%,?,?,?,26.9%
Cc1ccc(-n2ncc(C(=O)N3CCN(C4CCCCC4)CC3)c2C2CCN(C(=O)OC(C)(C)C)CC2)cc1C,i,.,.,-1.6%,i,11.1%,.,.,.,.
Cc1ccc(Nc2c3c(nc4nc(-c5cccs5)nn24)CCCC3)cc1F,i,3.9%,i,?,i,-4.8%,.,.,.,.
Cc1cc(Cl)n2c(nc3ccccc32)c1C#N,i,?,.,1.78µM*,?,-100.5%,1.16µM*,5.17µM*,1.46µM*,25.9µM*
CCNC(=O)[C@@H]1CCCN1C(=O)[C@H](CCCN=C(N)N)NC(=O)[C@H](CC(C)C)NC(=O)CNC(=O)[C@H](Cc1ccc(O)cc1)NC(=O)[C@H](CO)NC(=O)[C@H](Cc1c[nH]c2ccccc12)NC(=O)[C@H](Cc1cnc[nH]1)NC(=O)[C@@H]1CCC(=O)N1,.,11.2%,i,.,.,.,.,.,.,.
COc1cc(C(CCN2CCCC(C)C2)c2c(OC)cc(OC)c3c(-c4ccccc4)cc(=O)oc23)cc(OC)c1OC (stereo not drawn),?,?,.,-6.0%,i,-4.5%,.,.,.,.
COc1cc(=O)n2c(c1C(=O)NCc1ccco1)CCN(C(=O)c1cccnc1SC)CC2,.,.,i,.,.,.,.,.,.,.
O=C(Nc1cccc2ccccc12)c1csc([C@@H]2O[C@H](CO)[C@H](O)[C@H](O)[C@H]2O)n1,i,1.3%,i,22.7%,i,4.3%,.,.,.,.
COc1cccc2c1C(=O)c1c(O)c3c(c(O)c1C2=O)C[C@](O)(C(C)=O)C[C@H]3O[C@@H]1C[C@@H](N)[C@@H](O)[C@@H](C)O1,?,?,?,1µM*,i,-86.0%,1.03µM*,0.517µM*,4.11µM*,?
CCCCCc1cc(=O)oc2c(C(CCN3CCN(c4ccccc4)CC3)c3ccc4c(c3)OCO4)c(OC)cc(OC)c12 (stereo not drawn),i,-3.1%,?,-7.9%,i,-13.2%,.,.,.,.
CCN(CC)S(=O)(=O)c1ccc2oc(SCC(=O)Nc3cc(C)on3)nc2c1,?,?,i,10µM*,3.66µM*,-13.8%,?,?,-25.9%,16.6%
N#Cc1ccc(NC(=O)Nc2ccc(Oc3ccc(NC(=O)Nc4ccc(C#N)cc4)cc3)cc2)cc1,i,?,?,5.62µM*,i,-22.2%,4.61µM*,?,-90.3%,4.6%
CN(C)CCNC(=O)c1cccc2[nH]c(-c3ccncc3)nc12,i,?,?,10µM*,i,-41.5%,16.4µM*,20.6µM*,13µM*,20.8%
CCOC(=O)c1[nH]c(C)c(CCC(=O)NCc2ccc(N(C)C)cc2)c1C,i,2.6%,i,2.1%,i,10.2%,.,.,.,.
Cc1cc(C)cc(NS(=O)(=O)c2ccc(-c3cnc(C4CC4)o3)cc2)c1,1.16µM*,.,i,7.94µM*,4.11µM*,-107.6%,8.2µM*,?,5.17µM*,15.1%
COc1cccc(CN2CCC3(CCC(CNC(=O)c4ccco4)O3)CC2)c1OC (stereo not drawn),.,.,i,.,.,.,.,.,.,.
CC=Cc1cc2c(c(=O)o1)C(=O)C(O)C(C)O2 (stereo not drawn),i,?,.,11.2µM*,i,-16.5%,5.17µM*,20.6µM*,?,19.9%
CCc1cc(C(=O)Nc2cnn(Cc3ccccc3C)c2)no1,i,-12.8%,?,-6.6%,?,-4.1%,.,.,.,.
CCC(C)NC(=O)C1=CCN(S(=O)(=O)c2ccc(C)cc2)CC1 (stereo not drawn),i,3.6%,i,3.2%,i,-2.5%,.,.,.,.
O=C(c1c[nH]c(C(=O)N2CCN(c3ccccc3F)CC2)c1)c1cccc(Cl)c1Cl,?,.,i,10µM*,20.6µM*,-5.3%,11.6µM*,?,?,70.0%
CCC(C)NS(=O)(=O)c1ccc(S(=O)(=O)N2CC=C(c3ccc(F)cc3)CC2)cc1 (stereo not drawn),?,-29.3%,i,8.91µM*,?,-32.2%,?,-16.5%,?,15.4%
O=C1CCCc2nc(N3CCc4ccccc43)ncc21,i,54.4%,i,5.1%,i,-10.5%,.,.,.,.
Cc1ccc(CNC(=O)c2nn(C)c3c2CSc2ccc(C)cc2-3)cc1,i,-16.8%,i,?,i,-46.9%,.,.,.,.
CC(=O)N1c2ccc(S(=O)(=O)N(C)CC(=O)N(Cc3ccccc3)C(C)C)cc2CC1C (stereo not drawn),i,-4.0%,i,4.2%,i,-6.1%,.,.,.,.
O=C1Cc2c([nH]c3ccc([N+](=O)[O-])cc23)-c2ccccc2N1,0.82µM*,?,?,0.501µM*,?,21.2%,0.164µM*,0.291µM*,1.3µM*,-10.9%

# High-throughput results: PubChem, National Center for Advancing Translational Sciences (NCATS)
